# Measured values taken from PubChem BioAssay (NCI).
# The panel holds about 79,000 compounds, 15% with a hit somewhere; the sample as a whole holds those more often. A number with no mark means an inactive call. The source made the active and inactive calls. No stated cut-off is given here; in the data, active means growth inhibition above about 70%; inactive means the rest.
# Experiment: NCI Yeast Anticancer Drug Screen. Data for the wt1 strain (AID 149);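 further: 0% = growth of vehicle-treated wt1 cultures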
# Settings: S. cerevisiae wt1 strain (SPY 50644) growth inhibition, active compounds read high
# Description: Growth inhibition of yeast strains with defined genetic alterations is measured as a screen for potential anti-cancer activity. Selected strains with alterations in DNA damage repair or cell cycle control were exposed to compounds and growth inhibition was measured relative to vehicle treated controls. The strain used in this assay is wt1
SMILES,growth inhibition (at 1.2 µM) [%],growth inhibition (at 3.7 µM),growth inhibition (at 11.0 µM),growth inhibition (at 33.0 µM),growth inhibition (at 100.0 µM)
Cc1cc(OCc2ccccc2)ccc1[N+](=O)[O-],23,-10%,21%,32%,60%
CNc1ccc(Cc2c[nH]c3ccccc23)cc1,-11,-11%,-17%,-17%,-1%
COCCCN(Cc1cc(OC)c(OC)c(OC)c1)C(=S)Nc1cccc(Cl)c1,15,12%,9%,15%,24%
S=c1[nH]nc(-c2ccc(Cl)cc2)s1,-18,-21%,-25%,78% (active),96% (active)
CC(=O)N1C(=O)/C(=C\C(=O)c2ccc(Cl)cc2)c2ccccc21,5,7%,31%,79% (active),94% (active)
C/C(=N\NC(=S)NC1CCCC1)c1ccccn1,3,75% (active),99% (active),99% (active),99% (active)
CCCCCCCCCCCc1nc(N)n[nH]1,-3,-4%,1%,67%,95% (active)
CN(CC(=O)O)c1ccc(/C=C/c2ccnc3ccccc23)cc1,-2,-3%,-4%,-8%,-6%
